Experimental data: PubChem BioAssay AID1851 (National Center for Advancing Translational Sciences (NCATS), 2009)
Among all 16,000 compounds or so, about 5,800 (36%) were called active. Not shown: some 23% with an inconclusive outcome. Some of the results follow. Unmarked numbers belong to inactive results. The call rests on the fitted dose curve; in most records, active means well fitted curve in the direction sought with a large enough effect; inconclusive means small, poorly fitted or top-dose-only effect, or effect the other way; inactive means no such curve, though single readings can be large or run the other way.

molecular target: Cytochrome P450 2C19 (Homo sapiens) (UniProt P33261); assay: Cytochrome panel assay with activity outcomes; settings: recombinant CYP, pro-luciferin dealkylation, luminescence, p450-cyp2c19; series mostly up to 57.1 µM
Sequence (P33261 whole entry, looked up): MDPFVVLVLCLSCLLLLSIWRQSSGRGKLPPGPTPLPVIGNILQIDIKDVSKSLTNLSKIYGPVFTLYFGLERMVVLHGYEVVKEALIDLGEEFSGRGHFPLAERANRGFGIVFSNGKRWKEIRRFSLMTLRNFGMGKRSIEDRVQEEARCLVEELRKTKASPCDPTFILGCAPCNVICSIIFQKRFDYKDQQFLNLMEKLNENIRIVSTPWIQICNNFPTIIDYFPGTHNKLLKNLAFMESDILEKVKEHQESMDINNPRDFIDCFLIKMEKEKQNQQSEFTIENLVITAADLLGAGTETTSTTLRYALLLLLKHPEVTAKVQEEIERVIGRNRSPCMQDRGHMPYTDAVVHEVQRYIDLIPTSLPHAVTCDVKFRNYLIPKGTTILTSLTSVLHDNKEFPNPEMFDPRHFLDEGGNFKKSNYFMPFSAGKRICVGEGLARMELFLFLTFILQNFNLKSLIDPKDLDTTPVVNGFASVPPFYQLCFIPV
On the % scale 0 is the no-effect control and ±100 the full control effect.

Row | Structure (SMILES) | activity, negative = inhibition | AC50
1 | N#C/C(=C/c1ccc(N2CCCC2)c([N+](=O)[O-])c1)c1nc2ccccc2[nH]1 |  | 1.26 µM (active)
2 | CC(=O)O[C@]12CC[N@+]3(C)CCCC[C@@H]3[C-]1Nc1ccccc12 | 34.8% [at 11.4 µM] | 
3 | Cc1ccc(C(=O)Nc2ccc3nccnc3c2)cc1 |  | 14.1 µM (active)
4 | COc1cc(/C=C\C(=O)N2CCC=CC2=O)cc(OC)c1OC | -7.75% [at 25.6 µM] | 
5 | COc1cccc(-c2cncnc2-n2ccnc2)c1 |  | 0.631 µM (active)
6 | Fc1ccc2c(c1)C(c1ccncc1)=NNC(c1ccc(Cl)cc1)=N2 |  | 0.224 µM (active)
7 | O=P(Cc1cc[n+]([O-])cc1)(c1ccccc1)c1ccccc1 |  | 15.8 µM (active)
8 | CCC(Sc1ncccc1C(=O)O)C(=O)N1CCOCC1 (stereo unspecified) |  | inactive
9 | CCOc1ccc(C(=O)Nc2ccccc2N2CCCC2)cc1 |  | 15.8 µM (active)
10 | CCN1CCN(C(=O)N[C@H](C(=O)N[C@@H]2C(=O)N3[C@@H]2SC(C)(C)[C@@H]3C(=O)O)c2ccccc2)C(=O)C1=O |  | inactive
11 | CN(C)C(=O)c1ccc(-c2ccc3ncnc(NCCN4CCOCC4)c3c2)cc1 |  | inactive
12 | COc1cccc(/C=N/NC(=O)c2c(-c3ccccc3)noc2C)c1 |  | 2 µM (active)
13 | Cc1nnc(N(C)C(=O)c2ccccn2)s1 |  | inactive
14 | COC(=O)[C@H](Cc1ccccc1)NC(=O)[C@@H](C)CO |  | 1.26 µM (active)
15 | CCOC(=O)c1ccc(Nc2nc(C(=O)OCC)nc3ccccc23)cc1 |  | 1.41 µM (active)
16 | N#Cc1c(-c2ccc(Cl)cc2)nc2n(c1=O)CCCS2 |  | 7.94 µM (active)
17 | COc1ccc(CCN(C)Cc2ccc(OCc3ccccc3)c(OC)c2)cc1OC |  | inactive
18 | CC1CC2(CCCCC2)N2C(=O)C(=O)c3cccc1c32 (stereo unspecified) |  | 2.82 µM (active)
19 | COc1ccc(C(=O)N2CCC3(CCN(C)CC3)CC2)cc1 |  | inactive
20 | CC1(C)CC(=O)C(C(C#Cc2ccccc2)C2=C(O)CC(C)(C)CC2=O)=C(O)C1 |  | 4.47 µM (active)
21 | C[C@@H]1O[C@H](O[C@@H]2[C@H](C)O[C@H](O[C@@H]3[C@H](C)O[C@H](O[C@H]4CC[C@]5(C)[C@@H](CC[C@@H]6[C@H]5C[C@@H](O)[C@]5(C)[C@@H](C7=CC(=O)OC7)CC[C@]65O)C4)C[C@@H]3O)C[C@@H]2O)C[C@H](O)[C@@H]1O |  | inactive

Row | Structure (SMILES) | activity, negative = inhibition | AC50
22 | COC(=O)c1cc2c(ccn2-c2ccc(F)cc2)n1C(C)C |  | 2 µM (active)
23 | CN(Cc1ccco1)c1nc(-c2ccccc2C(F)(F)F)nc2ccccc12 |  | 7.94 µM (active)
24 | O=C(/C=C/Nc1ccccc1)c1ccc(Oc2ncccn2)cc1 |  | 15.8 µM (active)
25 | COc1cc(-c2nnc(SC/C=C/c3ccccc3)n2N)cc(OC)c1OC |  | 15.8 µM (active)
26 | O=C(/C=C\c1ccc(O)c(O)c1)O[C@@H](Cc1ccc(O)c(O)c1)C(=O)O |  | inactive
27 | CS(=O)(=O)N1CCC2(CCN(C(c3ccccc3)c3ccccc3)CC2)CC1 |  | inactive
28 | CC(C)CC(=O)N1CCC(O)(CS(=O)(=O)Cc2ccc(Cl)cc2)CC1 |  | inactive
29 | c1nc(NC2CCNCC2)c2cc(-c3ccc4c(c3)OCO4)ccc2n1 |  | inactive
30 | CN(C)C[C@H]1CCC[C@@H](CN(C)C)C1=O | 19.2% [at 11.4 µM] | 
31 | O=C(O)C[C@H](Cc1ccccc1Cl)C(=O)O | 14.2% [at 11.4 µM] | 
32 | COc1ccc(C(=O)N/N=C2/C(=O)c3c(C)cc(C)cc3CC2(C)C)cc1 |  | 3.98 µM (active)
33 | CN1CCN(c2ccnc(-c3ccc(N(C)C)cc3)n2)CC1 |  | inactive
34 | COc1ccc2nc(N)sc2c1 |  | 31.6 µM (active)
35 | CO[C@H]1COC(=O)C/C=C\[C@H](C)[C@@H](OC)COC(=O)[C@H](Cc2ccccc2)NC(=O)C/C=C\[C@@H]1C | -37.5% [at 11.4 µM] | 
36 | Nc1nc2c(c(=O)[nH]1)CN(c1ccc(S(N)(=O)=O)cc1)CN2 | 24.4% [at 11.4 µM] | 
37 | Cn1cccc1C(=O)N1CCC2(CC1)CN(C(=O)Nc1ccccc1)C2 |  | inactive
38 | CCC(C(=O)Nc1cccc(C(F)(F)F)c1)c1ccccc1 (stereo unspecified) |  | inactive
39 | COc1ccccc1-c1ccc2ncnc(Nc3ccccc3)c2c1 |  | 5.01 µM (active)
40 | Cc1noc(C)c1-c1nc(NCCN2CCOCC2)c2ccccc2n1 |  | 7.94 µM (active)
41 | CN(C)c1ncc2nc(CCc3ccccc3)c(=O)n(CCC#N)c2n1 |  | 10 µM (active)
42 | Cc1ccc(C(=O)N/C(=C\c2ccc([N+](=O)[O-])cc2)C(=O)NCCc2ccccc2)cc1 |  | 2 µM (active)

Row | Structure (SMILES) | activity, negative = inhibition | AC50
43 | Fc1ccc(-c2[nH]ncc2-c2nnnn2-c2ccccc2)c(F)c1 |  | 0.631 µM (active)
44 | CCOC(=O)c1ccc(Cl)c(NC(=O)c2ccc(-c3ccccc3)cc2)c1 |  | inactive
45 | c1cncc(CNc2cc(-c3ccoc3)ncn2)c1 |  | inactive
46 | O=C(c1coc(=O)c2ccccc12)N1CCN(Cc2ccccc2)CC1 |  | 2.24 µM (active)
47 | COc1ccc(-n2c(N)c(C(=O)NCc3ccco3)sc2=S)cc1 |  | 17.8 µM (active)
48 | COc1ccc(C(=O)Nc2cc(OC)cc(OC)c2)cc1 |  | 2.51 µM (active)
49 | COc1ccc(Nc2ncc3nc(-c4cccs4)c(=O)n(Cc4cccc(OC)c4)c3n2)cc1 |  | inactive
50 | COn1c(SCc2cccc(Cl)c2)nc2ccccc2c1=O |  | 2.24 µM (active)
51 | Cc1nc(NC(=O)c2ccccc2)sc1-c1csc(Nc2cccc(F)c2)n1 |  | 0.562 µM (active)
52 | COCCn1c(=O)c(-c2cccs2)nc2cnc(Oc3ccccc3)nc21 |  | 10 µM (active)
53 | CC(C)(C)NC(=O)COC(=O)c1cncc(Br)c1 |  | 22.4 µM (active)
54 | CC(C)=CC(=O)OCC(=O)Nc1ncc(Cl)c(C)c1Cl |  | 15.8 µM (active)
55 | CC(C)NC(=O)CC(=O)N/N=C/c1ccc(F)cc1 |  | inactive
56 | CC(C)(SCc1ccccc1)[C@H](N)C(=O)O | 1.45% [at 11.4 µM] | 
57 | O=C(NCc1ccco1)C(c1ccccc1)N(C(=O)Cc1cccs1)c1ccccc1F (stereo unspecified) |  | 3.16 µM (active)
58 | Cn1cccc1C(=O)N1CCC2(CCN(C(=O)Nc3ccccc3)CC2)CC1 |  | inactive
59 | COc1ccc(Oc2nc(C)cc(C)c2S(=O)(=O)c2ccc(C)cc2)cc1 |  | 14.1 µM (active)
60 | COc1ccc(OC)c2c(=S)c3ccccc3[nH]c12 |  | inactive
61 | NC[C@@H]1O[C@H](O[C@@H]2[C@H](O[C@@H]3O[C@H](CO)[C@@H](COC[C@H]4O[C@@H](CN)[C@@H](O)[C@@H](O)[C@@H]4N)[C@@H]3O)[C@@H](O)[C@@H](N)C[C@H]2N)[C@@H](N)[C@H](O)[C@@H]1O | 20.1% [at 25.6 µM] | 
